Data as given in ChEMBL document CHEMBL5724796, “Tm Shift (DSF) assay results for EUbOPEN Chemogenomics Library” (2024).

Columns and labels:
Conditions in all cases: Compound concentration 20.0 uM
[1] = biological target: Tyrosine-protein kinase ABL1 (Homo sapiens) (UniProt P00519)
[2] = biological target: Bromodomain-containing protein 4 (Homo sapiens) (UniProt O60885)
[3] = biological target: Cyclin-dependent kinase 2 (Homo sapiens) (UniProt P24941)
[4] = biological target: Casein kinase I isoform delta (Homo sapiens) (UniProt P48730)
[5] = biological target: Glycogen synthase kinase-3 beta (Homo sapiens) (UniProt P49841)
[6] = biological target: Mitogen-activated protein kinase 1 (Homo sapiens) (UniProt P28482)
[7] = biological target: T1, Aurora kinase A (Homo sapiens) (UniProt O14965)
T1 sequence (whole entry): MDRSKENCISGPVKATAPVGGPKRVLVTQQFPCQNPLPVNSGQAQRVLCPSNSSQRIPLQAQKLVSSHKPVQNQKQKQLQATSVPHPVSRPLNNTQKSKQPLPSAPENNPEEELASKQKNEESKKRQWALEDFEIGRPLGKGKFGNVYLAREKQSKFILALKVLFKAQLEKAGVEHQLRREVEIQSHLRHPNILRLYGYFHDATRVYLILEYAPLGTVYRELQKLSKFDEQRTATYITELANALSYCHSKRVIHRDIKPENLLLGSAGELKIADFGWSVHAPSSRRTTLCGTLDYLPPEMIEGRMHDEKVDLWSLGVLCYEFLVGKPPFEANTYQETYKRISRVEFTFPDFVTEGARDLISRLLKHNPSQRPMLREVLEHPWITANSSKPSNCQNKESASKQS

[8] = biological target: T2, Transcription intermediary factor 1-alpha (Homo sapiens) (UniProt O15164)
T2 sequence (whole entry): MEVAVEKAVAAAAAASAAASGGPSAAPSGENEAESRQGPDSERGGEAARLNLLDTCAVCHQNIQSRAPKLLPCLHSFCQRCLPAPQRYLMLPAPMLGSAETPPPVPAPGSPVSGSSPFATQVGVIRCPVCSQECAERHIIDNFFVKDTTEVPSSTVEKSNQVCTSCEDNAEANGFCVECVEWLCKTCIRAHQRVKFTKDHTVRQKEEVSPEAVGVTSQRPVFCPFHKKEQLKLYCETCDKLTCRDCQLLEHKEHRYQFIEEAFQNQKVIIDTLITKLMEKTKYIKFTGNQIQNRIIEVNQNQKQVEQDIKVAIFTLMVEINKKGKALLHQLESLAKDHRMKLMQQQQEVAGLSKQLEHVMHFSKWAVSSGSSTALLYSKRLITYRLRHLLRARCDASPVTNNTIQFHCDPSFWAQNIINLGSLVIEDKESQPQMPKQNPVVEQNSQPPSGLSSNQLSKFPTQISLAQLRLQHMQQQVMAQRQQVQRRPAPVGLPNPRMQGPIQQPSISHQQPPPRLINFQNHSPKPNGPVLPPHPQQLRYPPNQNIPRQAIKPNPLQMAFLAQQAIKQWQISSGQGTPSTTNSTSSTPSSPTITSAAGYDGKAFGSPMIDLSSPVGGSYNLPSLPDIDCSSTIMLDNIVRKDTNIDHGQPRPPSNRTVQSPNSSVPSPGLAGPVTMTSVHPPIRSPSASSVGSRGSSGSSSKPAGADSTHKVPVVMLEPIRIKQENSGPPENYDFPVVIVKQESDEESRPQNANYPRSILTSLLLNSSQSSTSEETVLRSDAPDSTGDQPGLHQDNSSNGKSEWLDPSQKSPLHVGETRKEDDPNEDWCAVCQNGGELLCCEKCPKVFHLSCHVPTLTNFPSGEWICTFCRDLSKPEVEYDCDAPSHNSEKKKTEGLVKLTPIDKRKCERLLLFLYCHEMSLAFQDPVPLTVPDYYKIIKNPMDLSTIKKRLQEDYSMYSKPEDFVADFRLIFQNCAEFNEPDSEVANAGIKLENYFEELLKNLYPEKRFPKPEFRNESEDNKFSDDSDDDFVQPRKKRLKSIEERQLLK

Tyrosine-protein kinase ABL1 (Homo sapiens), sequence (P00519 whole entry): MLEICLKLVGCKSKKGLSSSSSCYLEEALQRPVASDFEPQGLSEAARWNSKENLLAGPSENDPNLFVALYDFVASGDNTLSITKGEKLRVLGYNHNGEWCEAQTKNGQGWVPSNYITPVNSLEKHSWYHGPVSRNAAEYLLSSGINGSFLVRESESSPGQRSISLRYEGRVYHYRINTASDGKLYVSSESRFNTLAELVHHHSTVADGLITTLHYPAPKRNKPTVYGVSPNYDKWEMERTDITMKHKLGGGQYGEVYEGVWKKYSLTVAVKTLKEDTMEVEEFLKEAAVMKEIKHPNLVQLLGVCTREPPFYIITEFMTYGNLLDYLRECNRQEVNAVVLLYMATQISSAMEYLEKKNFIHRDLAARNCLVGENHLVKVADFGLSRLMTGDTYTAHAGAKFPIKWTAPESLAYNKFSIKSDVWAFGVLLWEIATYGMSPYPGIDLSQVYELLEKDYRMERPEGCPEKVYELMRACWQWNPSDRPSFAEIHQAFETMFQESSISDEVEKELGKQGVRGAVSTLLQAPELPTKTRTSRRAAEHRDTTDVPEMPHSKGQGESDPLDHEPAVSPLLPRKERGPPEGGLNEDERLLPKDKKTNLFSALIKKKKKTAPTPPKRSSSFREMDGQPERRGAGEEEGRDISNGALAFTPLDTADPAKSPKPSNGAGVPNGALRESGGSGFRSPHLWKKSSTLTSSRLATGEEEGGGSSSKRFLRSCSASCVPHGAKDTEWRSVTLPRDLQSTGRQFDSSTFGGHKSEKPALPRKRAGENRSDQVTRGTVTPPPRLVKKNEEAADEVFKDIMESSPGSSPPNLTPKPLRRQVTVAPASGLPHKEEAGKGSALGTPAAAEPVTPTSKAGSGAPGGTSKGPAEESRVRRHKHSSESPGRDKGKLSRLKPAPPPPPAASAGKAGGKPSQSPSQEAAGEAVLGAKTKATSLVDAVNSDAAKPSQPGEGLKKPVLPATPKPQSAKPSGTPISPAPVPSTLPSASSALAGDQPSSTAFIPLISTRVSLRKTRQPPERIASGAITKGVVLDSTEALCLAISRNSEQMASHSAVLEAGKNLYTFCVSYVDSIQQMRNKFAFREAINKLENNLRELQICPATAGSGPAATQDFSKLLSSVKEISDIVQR
Mitogen-activated protein kinase 1 (Homo sapiens), sequence (P28482 whole entry): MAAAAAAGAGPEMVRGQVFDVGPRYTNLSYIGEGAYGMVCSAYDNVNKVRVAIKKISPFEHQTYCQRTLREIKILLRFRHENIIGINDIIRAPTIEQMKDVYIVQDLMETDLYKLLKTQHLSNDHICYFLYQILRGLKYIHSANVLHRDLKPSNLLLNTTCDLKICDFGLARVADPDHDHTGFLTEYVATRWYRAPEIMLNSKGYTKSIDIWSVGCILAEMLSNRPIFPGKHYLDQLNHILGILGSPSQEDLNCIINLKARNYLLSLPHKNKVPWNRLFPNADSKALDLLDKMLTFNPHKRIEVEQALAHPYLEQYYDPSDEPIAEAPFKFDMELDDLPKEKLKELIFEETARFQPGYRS
Casein kinase I isoform delta (Homo sapiens), sequence (P48730 whole entry, looked up, canonical isoform): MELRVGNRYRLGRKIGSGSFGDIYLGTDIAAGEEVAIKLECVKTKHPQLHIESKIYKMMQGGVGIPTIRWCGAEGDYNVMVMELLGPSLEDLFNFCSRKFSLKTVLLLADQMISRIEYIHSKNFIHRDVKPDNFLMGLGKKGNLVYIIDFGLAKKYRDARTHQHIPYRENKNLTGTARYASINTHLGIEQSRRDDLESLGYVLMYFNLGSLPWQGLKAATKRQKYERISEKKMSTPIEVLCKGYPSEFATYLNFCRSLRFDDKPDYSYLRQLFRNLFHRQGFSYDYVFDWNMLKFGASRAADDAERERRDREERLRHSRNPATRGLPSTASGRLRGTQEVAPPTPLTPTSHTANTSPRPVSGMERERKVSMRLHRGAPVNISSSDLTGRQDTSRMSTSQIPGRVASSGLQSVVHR
Glycogen synthase kinase-3 beta (Homo sapiens), sequence (P49841 whole entry, looked up): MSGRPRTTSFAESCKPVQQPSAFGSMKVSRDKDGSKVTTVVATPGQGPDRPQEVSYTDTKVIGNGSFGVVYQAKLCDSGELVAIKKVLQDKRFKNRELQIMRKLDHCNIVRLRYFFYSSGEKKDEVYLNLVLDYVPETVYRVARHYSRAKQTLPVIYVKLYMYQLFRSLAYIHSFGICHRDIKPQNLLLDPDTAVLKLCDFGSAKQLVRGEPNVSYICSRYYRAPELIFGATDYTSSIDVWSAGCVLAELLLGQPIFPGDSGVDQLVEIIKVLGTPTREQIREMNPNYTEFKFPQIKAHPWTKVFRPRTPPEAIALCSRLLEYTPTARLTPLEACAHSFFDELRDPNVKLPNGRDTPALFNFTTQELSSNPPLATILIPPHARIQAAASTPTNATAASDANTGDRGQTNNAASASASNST

| Structure (SMILES) | ΔTm [1] | ΔTm [2] | ΔTm [3] | ΔTm [4] | ΔTm [5] | ΔTm [6] | ΔTm [7] | ΔTm [8] |
| --- | --- | --- | --- | --- | --- | --- | --- | --- |
| COC[C@@H]1CCCN1S(=O)(=O)c1ccc2c(c1)C(=O)C(=O)N2 | 0.35 °C | -1.47 °C | -0.41 °C | 0.01 °C | -0.2 °C | -0.37 °C | -0.97 °C | -0.89 °C |
| Cc1cc(OCc2nnc(SC3CCCC3)n2-c2cccnc2)ccc1-c1ccc(S(C)(=O)=O)cc1 | -1.4 °C | -2.52 °C | 0.2 °C | -0.2 °C | -4.14 °C | 0 °C | -1.26 °C | 0.18 °C |
| C[C@H](NC(=O)CCc1nc2ccccc2c(=O)[nH]1)c1ccccc1 | 0.18 °C | 0.84 °C | 0.79 °C | 0.42 °C | -0.21 °C | 0.83 °C | -1.25 °C | 0.31 °C |
| CC(C)c1cnc(CSc2cnc(NC(=O)C3CCNCC3)s2)o1 | 0.26 °C | -1.43 °C | 6.28 °C | 1.43 °C | 7.03 °C | -0.12 °C | 3.08 °C | -0.84 °C |
| N#Cc1cc2cc(CN3CCC(Nc4ncnc5sc(CC(F)(F)F)cc45)CC3)ccc2[nH]1 | 0.42 °C | 1.04 °C | 0.06 °C | 1.89 °C | -0.5 °C | 0.61 °C | -0.57 °C | 1.28 °C |
| Cc1ccc(NC2=CC(=O)c3sc(C)nc3C2=O)cc1 | 0.31 °C | -1.66 °C | 0.97 °C | -0.17 °C | -0.8 °C | 0.04 °C | -0.65 °C | -1.44 °C |
| CS(=O)(=O)Nc1ccc2oc3c(OC(F)F)ccc(C(=O)Nc4c(Cl)cncc4Cl)c3c2c1 | 0.6 °C | -1.02 °C | -0.16 °C | -1.11 °C | -0.39 °C | 0.24 °C | -1.56 °C | 0.09 °C |
| CCC(NC(=O)C(CC(C)C)NC(=O)OCc1ccccc1)C(=O)C(=O)NCCCN1CCOCC1 (stereo not drawn) | 0.13 °C | -2.44 °C | -0.24 °C | 0.08 °C | -1.31 °C | -0.33 °C | -0.93 °C | -1.35 °C |
| CCCCOc1c(OC)cc(C(=O)NCC2(N(C)C)CCOCC2)cc1OC | 0.07 °C | 0.11 °C | 0.02 °C | -0.36 °C | -1.71 °C | 0.03 °C | -2.39 °C | -0.41 °C |
| O=C1c2ccccc2C(=O)c2oc(-c3ccccc3)nc21 | 0.27 °C | -2.65 °C | 0.44 °C | -0.2 °C | 0.18 °C | -0.09 °C | -2.45 °C | 1.13 °C |
| O=S(=O)(CSc1nnc(Br)n1Cc1ccc(Br)c2ccccc12)Nc1cccnc1 | 0.41 °C | -4.11 °C | -0.15 °C | -0.32 °C | -0.3 °C | 0.05 °C | -1.41 °C | -0.15 °C |
| CC1(C)Cn2nc(-c3ccc(F)cn3)c(-c3ccnc4[nH]ncc34)c2CO1 | 2.43 °C | -1.54 °C | 0.09 °C | 9.16 °C | -1.21 °C | -0.48 °C | -0.55 °C | -1.54 °C |
| CN(CCCCCCNc1ccnc2cc(Cl)ccc12)CCCCCCNc1ccnc2cc(Cl)ccc12 | -1.1 °C | 2.96 °C | 0.27 °C | -0.85 °C | -0.7 °C | -0.51 °C | -1.69 °C | 0.54 °C |
| O=C(O)CCNC(=S)NCCCC[C@H](NS(=O)(=O)c1cccc(F)c1)C(=O)N[C@@H](Cc1c[nH]c2ccccc12)C(=O)NC1CCC1 | 0.2 °C | -3.5 °C | -0.16 °C | -0.24 °C | -0.19 °C | 0.22 °C | -2.13 °C | -1.96 °C |
| Cc1ccc(F)c2cc(C(=O)N[C@@H]3CCC[C@H](N4CC[C@H](N(C)S(C)(=O)=O)C4)C3)[nH]c12 | 0.55 °C | -1.2 °C | 0.24 °C | 0.73 °C | -1.31 °C | -0.53 °C | 0.21 °C | -1.39 °C |
| CCN(C(=O)c1cc(F)ccc1Oc1cncnc1N1CC2(CCN(C[C@H]3CC[C@H](NS(=O)(=O)CC)CC3)CC2)C1)C(C)C | 0.7 °C | -2.35 °C | 0.16 °C | -0.01 °C | -0.74 °C | 0.48 °C | -2.26 °C | 0.24 °C |
